# About 10,000 (3%) of roughly 330,000 compounds were called active. The list comes from a sample in which actives are over-represented; it also holds similar structures and randomly drawn compounds. Values without a mark were called inactive.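 How the source made its calls: active means inhibition of at least 50% at 8 µM in the primary screen; inactive means the rest.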
# Target: Protein Mdm4 (Homo sapiens) + E3 ubiquitin-protein ligase Mdm2 (Homo sapiens) (UniProt O15151+Q00987)
# Test: inhibitors of human Mdm2-MdmX association, primary screen, cell-based, luminescence, split luciferase, SaOS-2, uHTS (AID 485346)
# Conditions: SaOS-2 split-luciferase Mdm2/MdmX complementation, at 8 µM, active compounds read high
# Sequence of Protein Mdm4 (Homo sapiens) + E3 ubiquitin-protein ligase Mdm2 (Homo sapiens) (O15151 whole entry, looked up): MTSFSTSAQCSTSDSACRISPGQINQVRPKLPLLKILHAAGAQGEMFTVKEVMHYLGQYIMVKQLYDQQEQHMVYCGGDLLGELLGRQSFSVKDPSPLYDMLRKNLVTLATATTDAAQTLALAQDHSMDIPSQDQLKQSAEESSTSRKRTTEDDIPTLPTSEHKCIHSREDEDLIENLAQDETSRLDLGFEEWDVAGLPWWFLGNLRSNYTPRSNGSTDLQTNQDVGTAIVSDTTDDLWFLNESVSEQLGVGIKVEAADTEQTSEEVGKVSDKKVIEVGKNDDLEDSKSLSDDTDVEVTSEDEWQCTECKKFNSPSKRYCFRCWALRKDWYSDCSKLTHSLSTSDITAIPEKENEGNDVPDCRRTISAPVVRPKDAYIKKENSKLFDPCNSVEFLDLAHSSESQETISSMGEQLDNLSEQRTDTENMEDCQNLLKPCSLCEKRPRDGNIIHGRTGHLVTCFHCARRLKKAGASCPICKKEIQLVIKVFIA
# Sequence of Protein Mdm4 (Homo sapiens) + E3 ubiquitin-protein ligase Mdm2 (Homo sapiens) (Q00987 whole entry, looked up): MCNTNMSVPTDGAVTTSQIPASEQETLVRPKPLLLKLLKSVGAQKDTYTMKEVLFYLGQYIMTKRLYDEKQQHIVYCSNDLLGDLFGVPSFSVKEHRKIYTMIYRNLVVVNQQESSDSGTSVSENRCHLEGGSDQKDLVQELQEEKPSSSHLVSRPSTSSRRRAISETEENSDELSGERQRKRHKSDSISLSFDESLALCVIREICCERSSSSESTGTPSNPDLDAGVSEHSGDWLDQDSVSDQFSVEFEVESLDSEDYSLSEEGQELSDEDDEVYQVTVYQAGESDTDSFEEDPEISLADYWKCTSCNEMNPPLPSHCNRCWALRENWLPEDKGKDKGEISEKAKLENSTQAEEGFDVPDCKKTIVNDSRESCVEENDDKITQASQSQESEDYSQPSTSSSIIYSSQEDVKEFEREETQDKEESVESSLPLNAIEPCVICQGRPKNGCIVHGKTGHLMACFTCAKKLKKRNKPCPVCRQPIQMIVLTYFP
row,SMILES,inhibition
1,COc1cc([N+](=O)[O-])ccc1NC(=O)CN1CCCC1,-4.27%
2,Clc1ccc(C2[C@H]3CN(CC4CCCCC4)[C@H](c4ccccc4)C34CC2(c2cccnc2)C4)cn1 (stereo partly drawn),-0.579%
3,NC(=O)c1nsc(C(=O)N(CC(=O)NCc2ccc(F)cc2)Cc2ccco2)c1N,9.54%
4,C[C@@H]1CC[C@]2(O[C@@H](CCO)C[C@H](O)[C@H]2O)O1,16.3%
5,COCCCNC(=S)N(CCN(C)C)Cc1cc2cc3c(cc2[nH]c1=O)OCCO3,-4.07%
6,O=c1c([N+](=O)[O-])cccn1Cc1ccc(F)cc1Cl,10.4%
7,Cn1c(N)c(C(=O)COC(=O)/C=C/c2cccc(C(F)(F)F)c2)c(=O)n(C)c1=O,21.9%
8,CC1CCC2CCCCC2N1C(=O)c1cc([N+](=O)[O-])cc([N+](=O)[O-])c1 (stereo not drawn),5.25%
9,CC[C@@]1(C(=O)OC)N[C@H](CN(C)C(C)=O)[C@@H]2C(=O)N(C)C(=O)[C@@H]21,-30.9%
10,CC(C)c1cc(C(=O)O)n[nH]1,5.75%
11,O=c1c2ccccc2nc2n1C(CSCc1cccc(C(F)(F)F)c1)CS2 (stereo not drawn),0.237%
12,CCOC(=O)c1cc(NC(=O)c2ccc(Cl)cc2)c(=O)oc1-c1ccccc1,81.6% (active)
13,Cc1ccc(C)c(OCCC(=O)OCC(=O)NC(=O)NCc2ccccc2)c1,6.63%
14,O=C(NNC(=O)C(O)c1ccccc1)NC1CCCCC1 (stereo not drawn),16.7%
15,CCN1C(=O)[C@@H]2[C@@H](c3ccc(-c4ccc(OC)cc4)c(OC)c3)N3CCC[C@@]3(C(=O)OC)[C@@H]2C1=O,28.1%
16,COc1ccc(N2CCN(C(=O)CN3C(=O)COc4ccccc43)CC2)cc1,-8.57%
17,Brc1c(CSc2nncc3ccccc23)nc2ccccn12,21.7%
18,COc1ccc(/C=C/C(=O)c2ccc(NS(=O)(=O)c3ccc(C)cc3)cc2)cc1O,65.1% (active)
19,COc1ccc(-c2cc(C(=O)Nc3ccccc3O)c3ccccc3n2)cc1,9.09%
20,N/C(=N\OC(=O)/C=C/c1ccccc1)c1ccc(Br)cc1,13.5%

row,SMILES,inhibition
1,Cc1cc(C)c2c(-c3ccc(F)cc3)c(C#N)c(=O)n(C)c2n1,51.8% (active)
2,CCSc1nsc(NC(=O)Nc2ccccc2OC)n1,-33.9%
3,Cc1cccc([C@H]2[C@@H]3C=CC[C@@H](C)[C@@H]3C(=O)N2Cc2ccccc2)c1,16.7%
4,O=C(CCNC(=O)c1ccccc1)Nc1nc2ccccc2s1,-16.2%
5,Oc1ccc(Br)cc1/C=N/Nc1ccccn1,84.7% (active)
6,CCN(CC)c1ccc(/C=N/Nc2nc(C)cc(C)n2)c(O)c1,72.9% (active)
7,CC(C)(C)OC(=O)C[C@@H]1C/C=C\C[C@@H](CC(=O)N[C@@H](CO)Cc2ccccc2)C(=O)N2CCC[C@H]2COC1=O,9.85%
8,O=[N+]([O-])c1ccccc1/C=C/CN1CCCC(CO)C1 (stereo not drawn),3.12%
9,COc1ccc(CNC(=O)COC(=O)c2sccc2C)cc1OC,14.3%
10,CSCCC(NS(=O)(=O)c1ccccc1F)C(=O)N1CC=C(c2ccccc2)CC1 (stereo not drawn),-11.8%
11,C=CCOc1c2ccc(C(=O)N(CC)c3ccc(OC)cc3)cc2nn1C,13.6%
12,O=C(Nc1ccc2c(c1)OCO2)c1ccc(N2C(=O)c3ccccc3C2=O)cc1,8.21%
13,Cc1ccc2[nH]c(=O)c(CN(CCCN(C)C)C(=O)Nc3cccc(Cl)c3)cc2c1,66.9% (active)
14,CCOC(=O)c1ccc(NC(=O)c2nc[nH]c2C(=O)N[C@@H](CCCCNC(=O)OC(C)(C)C)C(=O)OC(C)(C)C)cc1,53.6% (active)
15,O=C1c2ccccc2[C@@H]2C[C@@H](O)[C@H](Nc3ccccc3Cl)CCN12,22.5%
16,COc1ccc(Cl)cc1NC(=O)CN(C)Cc1ccc(OC)c(OC)c1,29.4%
17,CCOn1c(=O)c(=O)n(O)c2ccccc21,3.67%
18,CNC(=O)C1CC(=O)N(c2ccc(OCC(=O)Nc3ccccc3C)cc2)C1 (stereo not drawn),10.1%
19,Cn1c(N)cc(-c2ccc(F)cc2)c(C#N)c1=O,14%
20,COc1ccc(C(=O)Nc2nc(-c3ccc(OC)cc3)c(-c3ccc([N+](=O)[O-])cc3)s2)cc1,13.4%

row,SMILES,inhibition
1,COc1ccc(-c2nc3cc(C)ccn3c2NC2CCCCC2)cc1SC1CCCCC1,92.7% (active)
2,COC(=O)[C@]1(C)N[C@H](CN(C)C(=O)c2ccc(C(C)(C)C)cc2)[C@@H]2C(=O)N(C)C(=O)[C@@H]21,4.61%
3,CCCCSc1nnc2c(n1)OC=Nc1ccccc1-2,-25.2%
4,COc1ccc(Nc2ncnc3ccc(Br)cc23)c(OC)c1,76.4% (active)
5,COc1ccc(Nc2nnc(C)c3ccccc23)cc1,5.02%
6,Cc1cc(CNC(=O)c2cccc([N+](=O)[O-])c2)c2ccccc2n1,57.9% (active)
7,CCc1[nH]nc(C(=O)N2CCCC(CNS(=O)(=O)c3cccs3)C2)c1C (stereo not drawn),7.22%
8,Cc1cccc([C@@H]2[C@@H]3C(=O)N(Cc4ccccc4)C(=O)[C@@H]3[C@]3(C)C(=O)N(c4ccc(Br)cc4)C(=O)N23)c1,53.1% (active)
9,COc1ccc(-c2nc3c(s2)CCc2onc(-c4ccc(OC)cc4)c2-3)cc1,1.93%
10,Cc1cc(Nc2cc(N3CCN(C)CC3)nc(Sc3ccc(NC(=O)C4CC4)cc3)n2)n[nH]1,88.2% (active)
11,C=C(C)C(=O)O[C@H]1C/C(C)=C\C(=O)/C=C(\C)[C@H](O)[C@@H]2OC(=O)C(=C)[C@@H]21,95.4% (active)
12,Cc1cc(C)n(CCNCc2c(C(=O)N3C[C@@H](C)O[C@@H](C)C3)nc3ccc(Cl)cn23)n1,6.66%
13,CC1=CC(C)(C)Nc2ccc(OC(=O)C(Cc3ccccc3)N3C(=O)C4CCCCC4C3=O)cc21 (stereo not drawn),42.7%
14,CC1=C(C(N)=O)C(c2ccc(Br)cc2)n2ncnc2N1 (stereo not drawn),5.41%
15,Cc1sc(NC(=O)C2=COCCO2)c(C#N)c1C,-49.9%
16,CCN(CCCNC(=O)CSc1cc(=O)n(C)c2cc(Cl)ccc12)Cc1ccccc1,54.7% (active)
17,CCc1ccccc1NC(=O)CN(c1ccc(OC)cc1OC)S(=O)(=O)c1ccccc1[N+](=O)[O-],18.2%
18,CC1CCN(CCCNC(=O)CN2C(=O)CSc3ccc(S(=O)(=O)N4CCCCC4)cc32)CC1,13%

# From PubChem BioAssay AID485346 (Sanford-Burnham Center for Chemical Genomics, 2010)
